In all, about 5,500 compounds went through this assay and about 2,000 (36%) were called active. Roughly 18% stayed inconclusive and do not appear here. Cut-off read from the data, not from the text of the source: active = normalized growth mostly below about 0.91 (no sharp cut-off); inconclusive = no clear call, values can overlap the other calls; inactive = mostly above about 0.92. Some of the results follow.
Assay: chemical genetic growth profiling, strain panel (AID 1159580);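 note: tested at 20 µM; growth read once vehicle control cultures reached saturation at 30 °C; 1 = growth at the plate median or of vehicle wells; lower values mean less growth of the strain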
Conditions: growth OD

Measured: normalized growth

COC1=CC(C)[C@@H]2C[C@H]3OC(=O)C[C@H]4C(C)=C(OC)C(=O)C([C@@]34C)[C@@]2(C)C1=O (some centres undefined)
inactive: S. cerevisiae deletion strains, locus YKL009W, strain mrt4, active compounds read low 1.01 | S. cerevisiae deletion strains, locus YKL068W, active compounds read low 1 | S. cerevisiae deletion strains, locus YKL085W, strain MDH1 (second series), active compounds read low 1 | S. cerevisiae deletion strains, locus YKL085W, strain MDH1, active compounds read low 1 | S. cerevisiae deletion strains, locus YKL160W, strain elf1, active compounds read low 1 | S. cerevisiae deletion strains, locus YKL190W, strain CNB1, active compounds read low 1.01 | S. cerevisiae deletion strains, locus YKR001C, strain vps1, active compounds read low 0.986 | S. cerevisiae deletion strains, locus YKR026C, strain gcn3, active compounds read low 0.96 | S. cerevisiae deletion strains, locus YKR091W, strain srl3, active compounds read low 0.967 | S. cerevisiae deletion strains, locus YLL001W, strain dnm1, active compounds read low 0.969 | S. cerevisiae deletion strains, locus YLL026W, active compounds read low 0.985 | S. cerevisiae deletion strains, locus YLL041C, strain sdh2, active compounds read low 0.983 | S. cerevisiae deletion strains, locus YLR027C, strain aat2, active compounds read low 0.992 | S. cerevisiae deletion strains, locus YLR039C, strain RIC1, active compounds read low 1.06 | S. cerevisiae deletion strains, locus YLR058C, strain SHM2, active compounds read low 1.02 | S. cerevisiae deletion strains, locus YLR102C, strain apc9, active compounds read low 1.02 | S. cerevisiae deletion strains, locus YLR113W, strain HOG1, active compounds read low 1.03 | S. cerevisiae deletion strains, locus YLR221C, strain rsa3, active compounds read low 1.01 | S. cerevisiae deletion strains, locus YLR258W, strain gsy2, active compounds read low 0.968 | S. cerevisiae deletion strains, locus YLR262C, strain YPT6 (second series), active compounds read low 0.991 | S. cerevisiae deletion strains, locus YLR262C, strain YPT6, active compounds read low 1.16 | S. cerevisiae deletion strains, locus YLR268W, strain sec22, active compounds read low 1.04 | S. cerevisiae deletion strains, locus YLR320W, strain mms22, active compounds read low 0.975 | S. cerevisiae deletion strains, locus YLR330W, strain CHS5, active compounds read low 1.01 | S. cerevisiae deletion strains, locus YLR342W, strain FKS1 (second series), active compounds read low 1.01 | S. cerevisiae deletion strains, locus YLR342W, strain FKS1, active compounds read low 0.976 | S. cerevisiae deletion strains, locus YLR357W, strain rsc2, active compounds read low 0.942 | S. cerevisiae deletion strains, locus YLR370C, strain arc18, active compounds read low 0.978 | S. cerevisiae deletion strains, locus YLR371W, strain rom2, active compounds read low 1.02 | S. cerevisiae deletion strains, locus YLR384C, strain iki3, active compounds read low 0.967 | S. cerevisiae deletion strains, locus YLR418C, strain cdc73, active compounds read low 1 | S. cerevisiae deletion strains, locus YML016C, strain PPZ1, active compounds read low 1.01 | S. cerevisiae deletion strains, locus YML032C, strain rad52, active compounds read low 1.01 | S. cerevisiae deletion strains, locus YML120C, strain ndi1, active compounds read low 0.99 | S. cerevisiae deletion strains, locus YML124C, strain tub3, active compounds read low 1.01 | S. cerevisiae deletion strains, locus YMR058W, strain fet3, active compounds read low 0.976 | S. cerevisiae deletion strains, locus YMR078C, strain ctf18, active compounds read low 1.03 | S. cerevisiae deletion strains, locus YMR125W, strain sto1, active compounds read low 0.975 | S. cerevisiae deletion strains, locus YMR129W, active compounds read low 0.987 | S. cerevisiae deletion strains, locus YMR205C, strain PFK2, active compounds read low 0.946 | S. cerevisiae deletion strains, locus YMR223W, strain ubp8, active compounds read low 1.01 | S. cerevisiae deletion strains, locus YMR231W, strain pep5, active compounds read low 0.973 | S. cerevisiae deletion strains, locus YMR263W, strain SAP30, active compounds read low 1.02 | S. cerevisiae deletion strains, locus YMR307W, strain GAS1, active compounds read low 1.17 | S. cerevisiae deletion strains, locus YNL067W, strain RPL9B, active compounds read low 1.03 | S. cerevisiae deletion strains, locus YNL071W, strain lat1, active compounds read low 0.987 | S. cerevisiae deletion strains, locus YNL153C, strain GIM3, active compounds read low 1.02 | S. cerevisiae deletion strains, locus YNL183C, strain NPR1, active compounds read low 0.988 | S. cerevisiae deletion strains, locus YNL209W, strain ssb2, active compounds read low 1 | S. cerevisiae deletion strains, locus YNL233W, strain BNI4, active compounds read low 1.03 | S. cerevisiae deletion strains, locus YNL248C, strain rpa49, active compounds read low 1.01 | S. cerevisiae deletion strains, locus YNL250W, strain rad50, active compounds read low 1.03 | S. cerevisiae deletion strains, locus YNL271C, strain bni1, active compounds read low 1.01 | S. cerevisiae deletion strains, locus YNL298W, strain CLA4, active compounds read low 1.02 | S. cerevisiae deletion strains, locus YNL307C, strain MCK1, active compounds read low 1.01 | S. cerevisiae deletion strains, locus YNL322C, strain KRE1 (second series), active compounds read low 0.988 | S. cerevisiae deletion strains, locus YNL322C, strain KRE1, active compounds read low 1 | S. cerevisiae deletion strains, locus YNR049C, strain mso1, active compounds read low 0.973 | S. cerevisiae deletion strains, locus YNR052C, strain pop2, active compounds read low 1.01 | S. cerevisiae deletion strains, locus YOL006C, strain TOP1, active compounds read low 1.08 | S. cerevisiae deletion strains, locus YOL012C, strain htz1 2.07 | S. cerevisiae deletion strains, locus YOL147C, strain pex11, active compounds read low 1 | S. cerevisiae deletion strains, locus YOR001W, strain rrp6, active compounds read low 0.993 | S. cerevisiae deletion strains, locus YOR061W, strain CKA2, active compounds read low 1.01 | S. cerevisiae deletion strains, locus YOR069W, strain VPS5, active compounds read low 1.01 | S. cerevisiae deletion strains, locus YOR070C, strain gyp1, active compounds read low 0.987 | S. cerevisiae deletion strains, locus YOR080W, strain dia2, active compounds read low 0.977 | S. cerevisiae deletion strains, locus YOR083W, strain WHI5, active compounds read low 1.01 | S. cerevisiae deletion strains, locus YOR106W, strain vam3, active compounds read low 0.992 | S. cerevisiae deletion strains, locus YOR136W, strain idh2, active compounds read low 1.01 | S. cerevisiae deletion strains, locus YOR144C, strain elg1, active compounds read low 1.01 | S. cerevisiae deletion strains, locus YOR184W, strain ser1, active compounds read low 1.02 | S. cerevisiae deletion strains, locus YOR231W, strain MKK1, active compounds read low 1.04 | S. cerevisiae deletion strains, locus YOR265W, strain rbl2, active compounds read low 0.982 | S. cerevisiae deletion strains, locus YOR270C, strain vph1, active compounds read low 0.975 | S. cerevisiae deletion strains, locus YOR290C, strain snf2, active compounds read low 0.903 | S. cerevisiae deletion strains, locus YOR316C, strain cot1, active compounds read low 1.01 | S. cerevisiae deletion strains, locus YPL051W, strain arl3, active compounds read low 1 | S. cerevisiae deletion strains, locus YPL078C, strain atp4, active compounds read low 0.996 | S. cerevisiae deletion strains, locus YPL106C, strain sse1, active compounds read low 0.978 | S. cerevisiae deletion strains, locus YPL240C, strain hsp82, active compounds read low 0.987 | S. cerevisiae deletion strains, locus YPL241C, strain CIN2, active compounds read low 1.01 | S. cerevisiae deletion strains, locus YPL256C, strain CLN2, active compounds read low 1.01 | S. cerevisiae deletion strains, locus YPR119W, strain clb2, active compounds read low 1.01 | S. cerevisiae deletion strains, locus YPR141C, strain kar3, active compounds read low 1.01 | S. cerevisiae deletion strains, locus YPR163C, strain tif3, active compounds read low 1.01 | S. cerevisiae deletion strains, locus YPR167C, strain met16, active compounds read low 1 | S. cerevisiae deletion strains, strain wtn01, active compounds read low 1.01 | S. cerevisiae strains, strain wild type, active compounds read low 1.01
